Assay results from the supplement of paper PMC10849652.
Of roughly 7,900 targets only a part is listed; those with a hit were picked by preference. About 0.6% of all pairs of compound and target were hits.

Key:
Assay in all cases: log2 fold change, soluble protein after heating vs DMSO (PISA); higher = thermal stabilisation; K562 cells, 10 uM, 30 min; active = over 0.2 and 3.5 SD of the protein, either way, in both replicates (recomputed)
[1] = compound: CC1=C(SC2=C1C(=N[C@H](C3=NN=C(N32)C)CC(=O)N)C4=CC=C(C=C4)Cl)C
Method in brief: (§1)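 K562 cells at 2×10^6 cells/mL were treated with 10 μM compound for 30 min. Aliquots were heated for 3 min across 48°C-58°C, pooled, and extracted in PBS with 0.5% NP-40 at 4°C; soluble protein was the supernatant after 21,000xg for 90 min. Soluble protein was quantified by TMTpro 16plex LC-MS/MS with channel sums equalised, and reported as log2 fold change in thermal stability against DMSO controls, with values from duplicates.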

[2] = compound: c1ccc([C@@H]2C[C@H]2NC2CCNCC2)cc1
Method in brief: as §1

[3] = compound: C1=CC=C(C=C1)[C@H](COC2=CC3=C(C=C2)NC(=O)N3)NC(=O)C4=CC=CN(C4=O)CC5=CC(=C(C=C5)F)F
Method in brief: as §1

[4] = compound: CC1=C2C(=CC=C1)N=C(N(C2=O)C3=CC=CC=C3C)CN4C=NC5=C(N=CN=C54)N
Method in brief: as §1

[5] = compound: Cc1sc2c(c1C)C(c1ccc(Cl)cc1)=N[C@@H](CC(=O)OC(C)(C)C)c1nnc(C)n1-2
Method in brief: as §1

Measured: log2 fold change

OSBPL2 (UniProt Q9H1P3)
inactive: [1] -0.583 | [2] -0.09

NECTIN2 isoform 2 (UniProt Q92692)
UniProt Q92692, sequence (Q92692 whole entry, looked up): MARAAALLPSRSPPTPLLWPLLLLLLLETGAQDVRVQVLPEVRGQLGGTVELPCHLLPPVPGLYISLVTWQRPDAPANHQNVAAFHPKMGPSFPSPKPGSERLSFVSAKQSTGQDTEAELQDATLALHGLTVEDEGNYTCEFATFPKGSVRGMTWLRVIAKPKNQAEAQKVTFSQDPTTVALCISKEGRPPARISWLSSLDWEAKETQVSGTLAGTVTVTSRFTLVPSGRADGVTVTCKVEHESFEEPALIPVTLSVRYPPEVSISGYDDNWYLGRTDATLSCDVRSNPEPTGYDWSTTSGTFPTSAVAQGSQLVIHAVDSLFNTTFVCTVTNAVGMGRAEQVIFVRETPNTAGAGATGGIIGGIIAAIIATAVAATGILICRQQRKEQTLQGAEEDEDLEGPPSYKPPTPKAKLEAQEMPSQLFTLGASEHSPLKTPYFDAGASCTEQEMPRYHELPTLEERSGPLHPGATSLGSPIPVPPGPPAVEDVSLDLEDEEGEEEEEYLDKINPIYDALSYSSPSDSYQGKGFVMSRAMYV
inactive: [3] 0.179 | [4] -0.03

MYO19 (UniProt Q96H55)
UniProt Q96H55, sequence (Q96H55 whole entry, looked up): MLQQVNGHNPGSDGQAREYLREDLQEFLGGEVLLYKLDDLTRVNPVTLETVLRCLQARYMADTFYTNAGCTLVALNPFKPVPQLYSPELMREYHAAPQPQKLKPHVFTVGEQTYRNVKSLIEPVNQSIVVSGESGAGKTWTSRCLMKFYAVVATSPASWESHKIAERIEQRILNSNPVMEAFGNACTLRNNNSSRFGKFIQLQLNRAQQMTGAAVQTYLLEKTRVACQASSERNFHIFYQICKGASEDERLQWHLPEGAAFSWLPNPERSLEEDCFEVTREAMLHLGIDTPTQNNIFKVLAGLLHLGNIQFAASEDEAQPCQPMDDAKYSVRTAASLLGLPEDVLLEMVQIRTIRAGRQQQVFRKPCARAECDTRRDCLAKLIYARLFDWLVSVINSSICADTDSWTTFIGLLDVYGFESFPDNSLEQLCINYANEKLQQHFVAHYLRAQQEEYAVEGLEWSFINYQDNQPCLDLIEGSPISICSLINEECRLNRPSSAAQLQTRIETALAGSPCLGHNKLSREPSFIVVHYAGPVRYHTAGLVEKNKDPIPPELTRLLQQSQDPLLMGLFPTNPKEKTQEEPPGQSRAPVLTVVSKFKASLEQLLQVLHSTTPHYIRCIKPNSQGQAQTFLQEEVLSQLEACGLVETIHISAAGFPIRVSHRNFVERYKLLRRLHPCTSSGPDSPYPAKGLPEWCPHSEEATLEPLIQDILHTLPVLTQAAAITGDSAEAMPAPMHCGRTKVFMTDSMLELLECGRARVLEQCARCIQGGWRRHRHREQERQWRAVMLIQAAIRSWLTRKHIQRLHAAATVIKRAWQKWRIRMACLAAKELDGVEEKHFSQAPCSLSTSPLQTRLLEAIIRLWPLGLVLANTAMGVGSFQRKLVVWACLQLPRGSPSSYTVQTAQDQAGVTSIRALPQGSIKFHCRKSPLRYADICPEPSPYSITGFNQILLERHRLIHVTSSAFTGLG
inactive: [3] -0.07 | [1] 0.016 | [4] 0.146 | [2] 0.088

OAT (UniProt P04181)
UniProt P04181, sequence (P04181 whole entry, looked up): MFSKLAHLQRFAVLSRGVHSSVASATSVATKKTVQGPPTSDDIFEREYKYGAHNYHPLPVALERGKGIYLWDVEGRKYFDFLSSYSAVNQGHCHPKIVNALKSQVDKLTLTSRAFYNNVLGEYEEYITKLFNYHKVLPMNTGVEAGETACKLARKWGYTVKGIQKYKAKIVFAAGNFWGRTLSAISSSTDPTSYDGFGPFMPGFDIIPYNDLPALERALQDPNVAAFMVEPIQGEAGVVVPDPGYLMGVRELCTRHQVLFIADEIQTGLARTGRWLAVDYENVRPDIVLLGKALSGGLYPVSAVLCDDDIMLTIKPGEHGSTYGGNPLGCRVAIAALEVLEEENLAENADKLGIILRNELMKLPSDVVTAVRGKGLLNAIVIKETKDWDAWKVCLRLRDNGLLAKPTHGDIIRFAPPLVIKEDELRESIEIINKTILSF
inactive: [3] -0.019 | [1] 0.083 | [4] 0.05 | [5] -0.024 | [2] -0.045

NAGPA (UniProt Q9UK23)
UniProt Q9UK23, sequence (Q9UK23 whole entry, looked up): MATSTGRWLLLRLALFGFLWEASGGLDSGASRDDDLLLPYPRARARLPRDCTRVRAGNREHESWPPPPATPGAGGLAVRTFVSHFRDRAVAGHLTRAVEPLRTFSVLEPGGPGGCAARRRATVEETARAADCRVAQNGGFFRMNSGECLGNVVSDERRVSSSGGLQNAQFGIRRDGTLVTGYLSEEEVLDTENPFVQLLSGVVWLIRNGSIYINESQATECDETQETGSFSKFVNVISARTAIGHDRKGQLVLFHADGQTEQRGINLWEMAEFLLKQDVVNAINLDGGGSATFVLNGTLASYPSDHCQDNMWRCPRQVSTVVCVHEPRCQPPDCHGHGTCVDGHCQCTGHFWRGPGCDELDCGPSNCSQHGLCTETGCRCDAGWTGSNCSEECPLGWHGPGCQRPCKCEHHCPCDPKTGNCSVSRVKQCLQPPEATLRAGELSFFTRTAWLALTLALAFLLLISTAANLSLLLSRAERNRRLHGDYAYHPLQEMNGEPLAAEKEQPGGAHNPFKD
inactive: [3] 0.179 | [1] -0.048 | [5] -0.004 | [2] 0.061

MON1A (UniProt Q86VX9)
UniProt Q86VX9, sequence (Q86VX9 whole entry, looked up): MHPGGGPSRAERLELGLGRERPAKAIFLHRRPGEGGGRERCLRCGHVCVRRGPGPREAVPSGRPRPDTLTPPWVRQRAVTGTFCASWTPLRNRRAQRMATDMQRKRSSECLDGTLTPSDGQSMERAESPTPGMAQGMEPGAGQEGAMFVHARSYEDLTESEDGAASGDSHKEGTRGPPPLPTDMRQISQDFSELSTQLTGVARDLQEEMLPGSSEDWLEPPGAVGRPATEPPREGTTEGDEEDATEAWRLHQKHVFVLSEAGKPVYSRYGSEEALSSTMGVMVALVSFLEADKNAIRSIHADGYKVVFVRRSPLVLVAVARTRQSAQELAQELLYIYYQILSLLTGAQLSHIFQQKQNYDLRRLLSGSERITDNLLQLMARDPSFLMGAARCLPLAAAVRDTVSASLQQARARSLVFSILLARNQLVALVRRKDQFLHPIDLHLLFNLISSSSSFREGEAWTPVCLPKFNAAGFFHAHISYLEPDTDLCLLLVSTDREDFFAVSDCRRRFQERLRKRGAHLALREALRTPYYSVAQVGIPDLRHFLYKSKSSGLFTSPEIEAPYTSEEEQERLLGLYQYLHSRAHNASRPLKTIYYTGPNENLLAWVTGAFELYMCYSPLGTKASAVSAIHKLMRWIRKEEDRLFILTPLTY
inactive: [3] 0.1 | [5] -0.071

MSL1 (UniProt Q68DK7)
UniProt Q68DK7, sequence (Q68DK7 whole entry, looked up): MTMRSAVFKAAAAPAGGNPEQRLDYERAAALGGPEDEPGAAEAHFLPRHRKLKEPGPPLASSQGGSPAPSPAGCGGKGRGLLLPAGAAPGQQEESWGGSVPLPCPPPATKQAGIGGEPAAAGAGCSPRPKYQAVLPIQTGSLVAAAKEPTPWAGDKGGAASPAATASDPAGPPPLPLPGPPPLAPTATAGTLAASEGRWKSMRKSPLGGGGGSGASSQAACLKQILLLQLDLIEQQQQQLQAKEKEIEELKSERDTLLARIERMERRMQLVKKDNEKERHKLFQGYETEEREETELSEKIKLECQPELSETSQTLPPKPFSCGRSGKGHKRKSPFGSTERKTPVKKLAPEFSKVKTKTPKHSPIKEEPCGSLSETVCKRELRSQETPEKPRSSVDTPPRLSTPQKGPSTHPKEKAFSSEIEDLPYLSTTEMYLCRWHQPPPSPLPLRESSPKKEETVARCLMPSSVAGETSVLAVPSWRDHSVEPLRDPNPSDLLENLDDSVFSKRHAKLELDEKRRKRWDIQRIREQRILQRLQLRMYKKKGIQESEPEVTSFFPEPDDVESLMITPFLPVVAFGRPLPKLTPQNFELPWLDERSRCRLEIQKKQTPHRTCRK
inactive: [3] 0.083 | [4] 0.17

NCKAP1 isoform 2 (UniProt Q9Y2A7)
UniProt Q9Y2A7, sequence (Q9Y2A7 whole entry, looked up): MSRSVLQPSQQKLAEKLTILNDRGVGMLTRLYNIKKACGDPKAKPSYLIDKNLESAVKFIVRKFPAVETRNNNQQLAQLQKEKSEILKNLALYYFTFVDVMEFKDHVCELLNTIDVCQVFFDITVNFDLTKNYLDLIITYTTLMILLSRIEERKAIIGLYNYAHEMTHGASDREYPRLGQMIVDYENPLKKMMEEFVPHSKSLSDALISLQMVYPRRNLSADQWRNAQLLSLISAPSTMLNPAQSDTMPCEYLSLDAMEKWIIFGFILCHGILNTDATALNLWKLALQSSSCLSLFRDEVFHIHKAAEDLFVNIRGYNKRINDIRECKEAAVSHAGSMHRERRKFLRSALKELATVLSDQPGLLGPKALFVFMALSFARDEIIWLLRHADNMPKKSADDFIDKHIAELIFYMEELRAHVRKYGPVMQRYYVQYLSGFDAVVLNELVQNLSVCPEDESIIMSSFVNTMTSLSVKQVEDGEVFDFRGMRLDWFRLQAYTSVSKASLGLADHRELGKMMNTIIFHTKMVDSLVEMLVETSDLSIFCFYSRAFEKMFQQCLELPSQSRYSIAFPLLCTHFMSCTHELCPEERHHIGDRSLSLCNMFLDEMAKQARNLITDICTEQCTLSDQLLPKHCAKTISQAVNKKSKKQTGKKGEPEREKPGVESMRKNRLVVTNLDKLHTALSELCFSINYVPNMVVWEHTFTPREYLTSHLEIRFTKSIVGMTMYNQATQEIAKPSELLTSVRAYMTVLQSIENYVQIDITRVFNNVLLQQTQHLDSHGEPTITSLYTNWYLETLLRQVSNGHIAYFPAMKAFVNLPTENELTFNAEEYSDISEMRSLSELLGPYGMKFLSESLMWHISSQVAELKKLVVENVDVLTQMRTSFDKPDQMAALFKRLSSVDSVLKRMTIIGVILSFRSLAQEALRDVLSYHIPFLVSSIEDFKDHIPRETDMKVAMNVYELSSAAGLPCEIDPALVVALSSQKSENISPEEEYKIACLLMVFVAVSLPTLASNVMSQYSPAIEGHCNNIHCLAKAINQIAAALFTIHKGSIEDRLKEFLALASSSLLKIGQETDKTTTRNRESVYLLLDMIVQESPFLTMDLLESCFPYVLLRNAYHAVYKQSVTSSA
inactive: [3] -0.037 | [1] 0.035 | [4] 0.003 | [5] 0.007 | [2] -0.004
